Records with an inconclusive call do not appear. Activity calls are given as the source filed them. Unless noted, the call rests on the fitted dose curve.
Experiments:
[1] = target: Thyrotropin receptor (Homo sapiens) (UniProt P16473); test: qHTS assay to identify small molecule agonists of the thyroid stimulating hormone receptor (TSHR) signaling pathway (AID 1224843); further: nearly all actives have a fitted effect of over 45% in size
In short: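 HEK293 cells stably bearing the thyrotropin receptor were plated at 800 cells/well and challenged with compound (30 min, RT). Accumulated cAMP was quantified via cAMP-d2 competing for cryptate-tagged antibody.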

[2] = qHTS assay to identify small molecule agonists of the hypoxia (HIF-1) signaling pathway - cell viability counter screen (AID 1224844); further: nearly all actives have a fitted effect of over 50% in size
In short: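 ME-180 HRE-bla cells, 2,000/well, 0.5% dialyzed FBS; 5 hr settle, 17 hr compound at 37C/5% CO2; CCF4-AM reporter read first, then CellTiter-Glo luminescence after 30 min RT.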

[3] = qHTS assay to identify small molecule agonists of H2AX (AID 1224845; active means well fitted activation curve with a large enough effect in the signal ratio in the repeat runs, not every such curve was filed as active; the % refers to the signal ratio)
In short: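 Phospho-H2AX Ser139 measured by HTRF (ex 320 nm; em 665 and 620 nm) after 24 hr antibody incubation. Compounds, 15 concentrations, 0.76% DMSO, were applied to CHO-K1 cells for 3hr at 37C before lysis.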

[4] = qHTS assay to identify small molecule agonists of the hypoxia (HIF-1) signaling pathway (AID 1224846; active means well fitted activation curve with a large enough effect in the signal ratio in the repeat runs, not every such curve was filed as active; the % refers to the signal ratio)
In short: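 Cell line: CellSensor HRE-bla ME-180; 2,000 cells/well; 0.5% dialyzed FBS; 5 h preincubation; DMSO compound pin transfer; 17 h, 37C, 5% CO2; CCF4-AM added; bla FRET signal scored for activation.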

[5] = qHTS assay to identify small molecule agonists of H2AX - cell viability counter screen (AID 1224847);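 further: wild-type CHO-K1 cells; top concentration of the series differs between compounds; nearly all actives have a fitted effect of over 30% in size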
In short: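 Cells plated first: CHO-K1, 1000 per well in 10% FBS medium, incubated overnight at 37C. Then 15-point compound titration added (final DMSO 0.76%) for 3 hr. Finally CellTiter-Glo added and luminescence read.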

[6] = qHTS assay to identify small molecule antagonists of the estrogen related receptor (ERR) signaling pathway from Tox21 library (AID 1224848; active means well fitted curve in the direction sought with a large enough effect in the repeat runs; an effect the other way counts as inactive or inconclusive; further: nearly all actives have a fitted effect of over 50% in size)
In short: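 Reading was by luminescence 30 min after ONE-Glo addition. Before that, ERR cells at 2,000 per well had rested 6 h at 37 C/5% CO2 and then received pin-tooled compounds in DMSO for 18 h at 37 C.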

[7] = qHTS assay to identify small molecule agonists of the estrogen related receptor (ERR) signaling pathway from Tox21 library (AID 1224849); details: ERR reporter cell line, ONE-Glo luciferase, 18 h; at 92.4 µM (top of the series) unless noted; further: nearly all actives have a fitted effect of over 15% in size
In short: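 ERR cells, 6 h pre-incubation 37 C/5% CO2; cpd in DMSO pinned; 18 h 37 C; ONE-Glo added, 30 min RT; luminescence read. Agonist mode, qHTS.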

[8] = qHTS RealTime-Glo MT Cell Viability Assay in HepG2 cells - 24 hour (AID 1224867; active means well fitted curve in the direction sought with a large enough effect in the repeat runs; an effect the other way counts as inactive or inconclusive; further: nearly all actives have a fitted effect of over 50% in size)
In short: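 qHTS, HepG2, 600 cells/well, RealTime-Glo (NanoLuc + prosubstrate) added with cells; 5 h preincubation; DMSO compound addition; 37 C; luminescence at 0/8/16/24/32/40 h.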

[9] = qHTS RealTime-Glo MT Cell Viability Assay in HEK293 cells - 32 hour (AID 1224868; active means well fitted curve in the direction sought with a large enough effect in the repeat runs; an effect the other way counts as inactive or inconclusive; further: top concentration of the series differs between compounds; nearly all actives have a fitted effect of over 50% in size)
In short: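 Assay medium contained NanoLuc luciferase plus cell-permeant prosubstrate, added with HEK293 cells at 600 cells/well. After 5 h at 37 C/5% CO2 compounds were added; plates stayed at 37 C for 40 h with serial luminescence reads.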

[10] = A CellTox Green Cytotoxicity Assay to monitor cytotoxicity in HEK293 cells - 0 hour (AID 1224869; active means well fitted curve in the direction sought with a large enough effect in the repeat runs; an effect the other way counts as inactive or inconclusive; further: nearly all actives have a fitted effect of over 50% in size; further: potency means the concentration at half of the fitted maximal effect)
In short: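 Nonlytic real-time cytotoxicity: HEK293 + CellTox Green reagent plated, 5 h preincubation, pintool compound addition (23 nL in DMSO), 37 C for 40 h, fluorescence measured at successive time points.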
On the % scale 0 is the no-effect control and ±100 the full control effect.

Sequence of Thyrotropin receptor (Homo sapiens) (P16473 whole entry, looked up): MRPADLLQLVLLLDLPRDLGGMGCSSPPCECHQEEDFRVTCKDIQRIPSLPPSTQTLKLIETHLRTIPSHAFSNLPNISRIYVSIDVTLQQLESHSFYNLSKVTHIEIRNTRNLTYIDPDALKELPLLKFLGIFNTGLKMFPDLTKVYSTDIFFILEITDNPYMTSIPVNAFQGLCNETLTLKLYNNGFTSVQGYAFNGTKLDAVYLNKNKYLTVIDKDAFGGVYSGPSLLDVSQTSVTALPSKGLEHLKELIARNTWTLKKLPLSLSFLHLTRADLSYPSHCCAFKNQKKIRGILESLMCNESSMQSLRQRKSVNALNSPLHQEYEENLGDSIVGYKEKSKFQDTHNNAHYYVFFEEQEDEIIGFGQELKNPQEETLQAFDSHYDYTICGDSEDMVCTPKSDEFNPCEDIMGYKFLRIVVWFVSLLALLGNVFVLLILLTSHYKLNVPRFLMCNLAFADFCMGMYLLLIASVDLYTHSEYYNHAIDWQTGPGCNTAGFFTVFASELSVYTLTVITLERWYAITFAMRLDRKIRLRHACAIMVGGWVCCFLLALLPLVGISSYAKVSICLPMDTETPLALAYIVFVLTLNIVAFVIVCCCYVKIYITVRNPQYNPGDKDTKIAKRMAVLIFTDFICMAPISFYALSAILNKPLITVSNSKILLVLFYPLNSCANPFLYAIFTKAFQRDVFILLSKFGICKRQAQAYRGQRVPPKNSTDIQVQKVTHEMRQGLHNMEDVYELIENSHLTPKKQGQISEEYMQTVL

NS(=O)(=O)c1ccccc1Cl
inactive: Potency [1] | Potency [2] | outcome [3] | outcome [4] | Potency [5] | Potency [6] | activity change, positive = activation [7] 2.78% | Potency [8] | Potency [9] | Potency [10]

CCC=O
inactive: Potency [1] | Potency [2] | outcome [3] | outcome [4] | Potency [5] | Potency [6] | activity change, positive = activation [7] 0.85% | Potency [8] | Potency [9]

C=CCOCC(CC)(CO)COCC=C
inactive: Potency [1] | Potency [2] | outcome [3] | outcome [4] | Potency [5] | Potency [6] | activity change, positive = activation [7] 4.88% | Potency [8] | Potency [9] | Potency [10]

CC(C)=CCCC(C)CC(=O)O (stereo not drawn)
inactive: Potency [1] | Potency [2] | outcome [3] | outcome [4] | Potency [5] | Potency [6] | activity change, positive = activation [7] 3.83% | Potency [8] | Potency [9] | Potency [10]

NC(=O)COCCN1CCN(C(c2ccccc2)c2ccc(Cl)cc2)CC1 (stereo not drawn)
inactive: Potency [1] | Potency [2] | outcome [3] | outcome [4] | Potency [5] | Potency [6] | activity change, positive = activation [7] 5.27% [at 42.5 µM] | Potency [8] | Potency [9] | Potency [10]

C=CCCCCCCCCC=O
inactive: Potency [1] | Potency [2] | outcome [3] | outcome [4] | Potency [5] | Potency [6] | activity change, positive = activation [7] -2.86% | Potency [8] | Potency [9]

CCOc1ccc(C(=O)OCCN(CC)CC)cc1
inactive: Potency [1] | Potency [2] | outcome [3] | outcome [4] | Potency [5] | Potency [6] | activity change, positive = activation [7] 1.57% [at 42.5 µM] | Potency [8] | Potency [9] | Potency [10]

Nc1c[n+](N2CCOCC2)no1
inactive: Potency [1] | Potency [2] | outcome [3] | outcome [4] | Potency [5] | Potency [6] | activity change, positive = activation [7] 0.251% [at 42.5 µM] | Potency [8] | Potency [9]

C[C@H]1C[C@@H](O)CC(C)(C)C1
inactive: Potency [1] | Potency [2] | outcome [3] | outcome [4] | Potency [5] | Potency [6] | activity change, positive = activation [7] 0.742% | Potency [8] | Potency [9]

NC(=O)Nc1ccccc1
inactive: Potency [1] | Potency [2] | outcome [3] | outcome [4] | Potency [5] | Potency [6] | activity change, positive = activation [7] 8.88% | Potency [8] | Potency [9] | Potency [10]

COC(=O)CC(C)=O
inactive: Potency [1] | Potency [2] | outcome [3] | outcome [4] | Potency [5] | Potency [6] | activity change, positive = activation [7] 2.59%

CCCCCCCCCCCC
inactive: Potency [1] | Potency [2] | outcome [3] | outcome [4] | Potency [5] | Potency [6] | activity change, positive = activation [7] 11.3% | Potency [8] | Potency [9] | Potency [10]

CC(C)NCCCC1(C(N)=O)c2ccccc2-c2ccccc21
inactive: Potency [1] | Potency [2] | outcome [3] | outcome [4] | Potency [5] | Potency [6] | activity change, positive = activation [7] 9.55% [at 42.5 µM] | Potency [8]

CC(C)(CC(=O)O)C(=O)O
inactive: Potency [1] | Potency [2] | outcome [3] | outcome [4] | Potency [5] | Potency [6] | activity change, positive = activation [7] 3.63% | Potency [8] | Potency [9]

CC/C=C\CC/C=C/C(OCC)OCC
inactive: Potency [1] | Potency [2] | outcome [3] | outcome [4] | Potency [5] | Potency [6] | activity change, positive = activation [7] 2.27% | Potency [8] | Potency [9] | Potency [10]

Nc1ccccc1S(=O)(=O)O
inactive: Potency [1] | Potency [2] | outcome [3] | outcome [4] | Potency [5] | Potency [6] | activity change, positive = activation [7] 3.7% | Potency [8] | Potency [9] | Potency [10]

CCCc1cc(C(N)=S)ccn1
inactive: Potency [1] | Potency [2] | outcome [3] | outcome [4] | Potency [5] | Potency [6] | activity change, positive = activation [7] -6.09% [at 42.5 µM] | Potency [8] | Potency [9] | Potency [10]

C[N+](C)(C)CC(O)CC(=O)[O-] (stereo not drawn)
inactive: Potency [1] | Potency [2] | outcome [3] | outcome [4] | Potency [5] | Potency [6] | activity change, positive = activation [7] 3.63% [at 42.5 µM] | Potency [8] | Potency [9]

COc1ccc2c(c1)c(CC(=O)OCC(=O)O)c(C)n2C(=O)c1ccc(Cl)cc1
inactive: Potency [1] | Potency [2] | outcome [3] | outcome [4] | Potency [5] | Potency [6] | activity change, positive = activation [7] 3.06% [at 42.5 µM] | Potency [8] | Potency [9]

CN(C)CCCSc1ccccc1NC(=O)/C=C/c1ccccc1
active: Potency [10] 16.9 µM
inactive: Potency [1] | Potency [2] | outcome [3] | outcome [4] | Potency [5] | Potency [6] | activity change, positive = activation [7] 9.36% [at 42.5 µM] | Potency [8] | Potency [9]

CN1CCCC1
inactive: Potency [1] | Potency [2] | outcome [3] | outcome [4] | Potency [5] | Potency [6] | activity change, positive = activation [7] 4.55% | Potency [8] | Potency [9] | Potency [10]

Reference: PubChem BioAssay (Tox21)
